# Assay results: PubChem BioAssay (Tox21)
# Values joined by “and” are separate entries in the source; they are usually repeats but may differ in a detail not shown here. Equal values may be shown once. Inconclusive results are not listed. A call without a number means that no potency is given here. Some structures have more than one record in an assay (separate samples or runs), and their calls can disagree. Active and inactive are the calls of the source. Unless noted, calls come from the whole dose curve; as a rule, active = well fitted curve in the direction sought with a large enough effect in the repeat runs; inconclusive = weak or mixed curves; inactive = no such curve, though single readings can be large; an effect the other way counts as inactive or inconclusive.
# How the values were obtained:
# [1] = qHTS assay to identify small molecule agonists of the hypoxia (HIF-1) signaling pathway - cell viability counter screen (AID 1224844; calls by dose curve; note: nearly all actives have a fitted effect of over 50% in size; note: potency is the fitted concentration of half-maximal effect)
# Procedure, shortened: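 Multiplexed with the HRE beta-lactamase assay, this viability read used CellTiter-Glo luminescence (30 min, RT) on HRE-bla ME-180 cells treated 17 hrs with compounds in 0.5% dialyzed FBS medium.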
# [2] = qHTS assay to identify small molecule agonists of H2AX (AID 1224845; active = well fitted activation curve with a large enough effect in the signal ratio in the repeat runs, not every such curve was filed as active; the % refers to the signal ratio)
# Procedure, shortened: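 Phospho-H2AX Ser139 measured by HTRF (ex 320 nm; em 665 and 620 nm) after 24 hr antibody incubation. Compounds, 15 concentrations, 0.76% DMSO, were applied to CHO-K1 cells for 3hr at 37C before lysis.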
# [3] = qHTS assay to identify small molecule agonists of H2AX - cell viability counter screen (AID 1224847; calls by dose curve; note: nearly all actives have a fitted effect of over 30% in size; note: potency is the fitted concentration of half-maximal effect)
# Procedure, shortened: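 After overnight plating of 1000 CHO-K1 cells per well, a 15-concentration compound series was applied for 3 hr at 37C. Luminescence from CellTiter-Glo, read following 30 min at room temperature, reflected cell viability.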
# [4] = qHTS RealTime-Glo MT Cell Viability Assay in HepG2 cells - 24 hour (AID 1224867); note: nearly all actives have a fitted effect of over 50% in size; note: potency is the fitted concentration of half-maximal effect
# Procedure, shortened: (§1)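 HepG2 cells (600/well) were dispensed with RealTime-Glo reagents, incubated 5 h at 37 °C, then treated with compounds in DMSO for up to 40 h. Nonlytic NanoLuc luminescence reflecting viable cells was read at each stated time point.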
# [5] = qHTS RealTime-Glo MT Cell Viability Assay in HEK293 cells - 32 hour (AID 1224868); note: nearly all actives have a fitted effect of over 50% in size; note: potency is the fitted concentration of half-maximal effect
# Procedure, shortened: (§2)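 HEK293 cells seeded with NanoLuc/prosubstrate reagent, rested 5 h at 37 C, then dosed and kept at 37 C up to 40 h. Nonlytic real-time luminescence from viable cells read at 0, 8, 16, 24, 32 and 40 h.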
# [6] = A CellTox Green Cytotoxicity Assay to monitor cytotoxicity in HEK293 cells - 0 hour (AID 1224869); note: nearly all actives have a fitted effect of over 50% in size; note: potency is the fitted concentration of half-maximal effect
# Procedure, shortened: (§3)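 Seeding of HEK293 cells together with cytotoxicity dye preceded a 5 h incubation at 37 C/5% CO2. Test compounds in DMSO were then added and fluorescence monitored across 40 h.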
# [7] = qHTS RealTime-Glo MT Cell Viability Assay in HepG2 cells - 40 hour (AID 1224870); note: nearly all actives have a fitted effect of over 50% in size; note: potency is the fitted concentration of half-maximal effect
# Procedure, shortened: (§4)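 Real-time viability: cells seeded at 600 per well together with NanoLuc and cell-permeant prosubstrate, compounds added after 5 h incubation. Luminescence tracked at 0, 8, 16, 24, 32 and 40 h of exposure.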
# [8] = qHTS RealTime-Glo MT Cell Viability Assay in HEK293 cells - 16 hour (AID 1224872); note: nearly all actives have a fitted effect of over 50% in size; note: potency is the fitted concentration of half-maximal effect
# Procedure, shortened: as §2
# [9] = qHTS RealTime-Glo MT Cell Viability Assay in HepG2 cells - 8 hour (AID 1224873); note: nearly all actives have a fitted effect of over 55% in size
# Procedure, shortened: as §4
# [10] = qHTS RealTime-Glo MT Cell Viability Assay in HEK293 cells - 40 hour (AID 1224874); conditions: RealTime-Glo luminescence; max response: stronger effect = lower value; note: nearly all actives have a fitted effect of over 50% in size; note: potency is the fitted concentration of half-maximal effect
# Procedure, shortened: (§5)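 Tox21 screen in HEK293 using RealTime-Glo MT chemistry, with cells and reagent co-dispensed. Luminescence proportional to viable cell number was captured at intervals during 40 h compound exposure at 37 C.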
# [11] = A CellTox Green Cytotoxicity Assay to monitor cytotoxicity in HEK293 cells - 24 hour (AID 1224875); note: nearly all actives have a fitted effect of over 45% in size; note: potency is the fitted concentration of half-maximal effect
# Procedure, shortened: as §3
# [12] = qHTS RealTime-Glo MT Cell Viability Assay in HepG2 cells - 32 hour (AID 1224877); note: nearly all actives have a fitted effect of over 55% in size; note: potency is the fitted concentration of half-maximal effect
# Procedure, shortened: as §1
# [13] = A CellTox Green Cytotoxicity Assay to monitor cytotoxicity in HepG2 cells - 24 hour (AID 1224878); note: nearly all actives have a fitted effect of over 45% in size; note: potency is the fitted concentration of half-maximal effect
# Procedure, shortened: (§6)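 Nonlytic assay: viable cells exclude the dye, so fluorescence scales with cell death. HepG2 at 600 cells/well, compounds added after 5 h, signal read across 40 h.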
# [14] = A CellTox Green Cytotoxicity Assay to monitor cytotoxicity in HepG2 cells - 40 hour (AID 1224879); note: nearly all actives have a fitted effect of over 40% in size; note: potency is the fitted concentration of half-maximal effect
# Procedure, shortened: as §6
# [15] = qHTS RealTime-Glo MT Cell Viability Assay in HEK293 cells - 0 hour (AID 1224880); note: top concentration of the series differs between compounds; nearly all actives have a fitted effect of over 45% in size
# Procedure, shortened: as §5
# [16] = A CellTox Green Cytotoxicity Assay to monitor cytotoxicity in HEK293 cells - 40 hour (AID 1224871); note: nearly all actives have a fitted effect of over 45% in size; note: potency is the fitted concentration of half-maximal effect
# Procedure, shortened: as §3
# [17] = A CellTox Green Cytotoxicity Assay to monitor cytotoxicity in HepG2 cells - 16 hour (AID 1224876); note: nearly all actives have a fitted effect of over 45% in size; note: potency is the fitted concentration of half-maximal effect
# Procedure, shortened: as §6
# [18] = qHTS assay to identify small molecule agonists of the hypoxia (HIF-1) signaling pathway (AID 1224846; active = well fitted activation curve with a large enough effect in the signal ratio in the repeat runs, not every such curve was filed as active; the % refers to the signal ratio)
# Procedure, shortened: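 Hypoxia-pathway activation was scored as increased beta-lactamase from an HRE-controlled reporter in ME-180 cells; plated at 2,000 cells per well with 0.5% dialyzed FBS, they were exposed 17 hrs to compounds and then given CCF4-AM.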
# [19] = qHTS assay to identify small molecule antagonists of the estrogen related receptor (ERR) signaling pathway from Tox21 library (AID 1224848); note: nearly all actives have a fitted effect of over 50% in size; note: potency is the fitted concentration of half-maximal effect
# Procedure, shortened: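 Reading was by luminescence 30 min after ONE-Glo addition. Before that, ERR cells at 2,000 per well had rested 6 h at 37 C/5% CO2 and then received pin-tooled compounds in DMSO for 18 h at 37 C.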
# [20] = qHTS assay to identify small molecule agonists of the estrogen related receptor (ERR) signaling pathway from Tox21 library (AID 1224849; calls by dose curve; note: nearly all actives have a fitted effect of over 15% in size); conditions: ERR reporter cell line, ONE-Glo luciferase, 18 h
# Procedure, shortened: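 Six hours post-seeding at 37 C/5% CO2, ERR cells receive DMSO-solubilised compounds; after 18 h at 37 C, ONE-Glo reagent is applied and luminescence recorded.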
compound,measurement,setting,value
CCCc1c(OCCCCc2nn[nH]n2)ccc(C(C)=O)c1O,Potency,[1],inactive
same,outcome,[2],inactive
same,Potency,[3],inactive
same,Potency,[4],inactive
same,Potency,[5],inactive
same,Potency,[6],inactive
same,Potency,[7],inactive
same,Potency,[8],inactive
same,Potency,[9],inactive
same,max response,[10],0.608% (inactive) and 1.1% (inactive)
same,Potency,[11],inactive
same,Potency,[12],inactive
same,Potency,[13],inactive
same,Potency,[14],inactive
CC(C)(C)NC(=O)[C@H]1CC[C@H]2[C@@H]3CC[C@H]4NC(=O)C=C[C@]4(C)[C@H]3CC[C@]12C,Potency,[1],inactive
same,outcome,[2],inactive
same,Potency,[3],inactive
same,Potency,[4],inactive
same,Potency,[5],inactive
same,Potency,[6],inactive
same,Potency,[7],inactive
same,Potency,[8],inactive
same,Potency,[9],inactive
same,max response,[10],-25.2% (inactive) and -19.5% (inactive)
same,Potency,[11],inactive
same,Potency,[12],inactive
same,Potency,[13],inactive
same,Potency,[14],inactive
same,Potency,[15],inactive
CN(C)CCC=C1c2ccccc2CCc2ccccc21,Potency,[1],38.9 µM (active)
same,outcome,[2],inactive
same,Potency,[3],113 µM (active) and inactive
same,Potency,[4],inactive and 43.6 µM (active)
same,Potency,[6],inactive
same,Potency,[7],inactive and 54.9 µM (active)
same,Potency,[16],inactive
same,Potency,[8],inactive
same,Potency,[9],inactive
same,Potency,[11],inactive
same,Potency,[17],24.5 µM (active)
same,Potency,[12],inactive and 49 µM (active)
same,Potency,[13],38.9 µM (active) and 23.9 µM (active)
same,Potency,[14],55 µM (active) and 43.6 µM (active) and 26.8 µM (active)
CC(C)OC(=O)C(C)(C)Oc1ccc(C(=O)c2ccc(Cl)cc2)cc1,Potency,[1],inactive
same,outcome,[2],inactive
same,Potency,[3],50.5 µM (active)
same,Potency,[4],inactive
same,Potency,[5],21.9 µM (active) and 10.7 µM (active)
same,Potency,[6],inactive
same,Potency,[7],inactive
same,Potency,[16],inactive
same,Potency,[8],21.9 µM (active) and 16.9 µM (active)
same,Potency,[9],inactive
same,Potency,[10],24.5 µM (active) and 19 µM (active)
same,Potency,[11],inactive
same,Potency,[12],inactive
same,Potency,[13],inactive
same,Potency,[14],inactive
CC(C)=CCC/C(C)=C\CO,Potency,[1],inactive
same,outcome,[2],inactive
same,Potency,[3],inactive
same,Potency,[4],inactive
same,Potency,[5],inactive
same,Potency,[6],inactive
same,Potency,[7],inactive
same,Potency,[16],inactive
same,Potency,[8],inactive
same,Potency,[9],inactive
same,max response,[10],0.916% (inactive) and 13.7% (inactive)
same,Potency,[11],inactive
same,Potency,[12],inactive
same,Potency,[13],inactive
same,Potency,[14],inactive
same,Potency,[15],inactive
Nc1ccc(S(=O)(=O)Nc2cnc3ccccc3n2)cc1,Potency,[1],inactive
same,outcome,[2],inactive
same,Potency,[3],inactive
same,Potency,[4],inactive
same,Potency,[5],inactive
same,Potency,[6],inactive
same,Potency,[7],inactive
same,Potency,[16],inactive
same,Potency,[8],inactive
same,Potency,[9],inactive
same,max response,[10],-2.7% (inactive) and 1.7% (inactive)
same,Potency,[11],inactive
same,Potency,[17],inactive
same,Potency,[12],inactive
same,Potency,[13],inactive
same,Potency,[14],inactive
same,Potency,[15],inactive
S=C(NC1CCCCC1)NC1CCCCC1,outcome,[2],inactive
same,Potency,[18],inactive
same,Potency,[3],inactive
same,Potency,[19],15.1 µM (active) and inactive
same,"activity change, positive = activation",[20]; at 92.4 µM (top of the series),-59.4% (inactive) and -64.8% (inactive)
same,Potency,[4],inactive
same,Potency,[5],15.2 µM (active) and 21.9 µM (active)
same,Potency,[6],inactive
same,Potency,[7],inactive
same,Potency,[9],inactive
same,Potency,[10],17 µM (active) and 21.9 µM (active)
same,Potency,[11],inactive
same,Potency,[17],inactive
same,Potency,[12],inactive
same,Potency,[13],inactive
same,Potency,[14],inactive
Cc1cccc(N(C)C(=S)Oc2ccc3ccccc3c2)c1,Potency,[1],inactive
same,outcome,[2],inactive
same,Potency,[4],inactive
same,Potency,[5],inactive
same,Potency,[6],inactive
same,Potency,[7],inactive
same,Potency,[16],inactive
same,Potency,[8],inactive
same,Potency,[9],inactive
same,max response,[10],-21.9% (inactive) and -0.992% (inactive)
same,Potency,[11],inactive
same,Potency,[17],inactive
same,Potency,[12],inactive
same,Potency,[13],inactive
same,Potency,[14],inactive
CNCCCC12CCC(c3ccccc31)c1ccccc12,Potency,[1],inactive
same,Potency,[3],113 µM (active)
same,Potency,[4],49 µM (active) and 23.9 µM (active)
same,Potency,[5],49 µM (active) and 23.9 µM (active)
same,Potency,[6],inactive
same,Potency,[7],38.9 µM (active) and 26.8 µM (active)
same,Potency,[16],49 µM (active)
same,Potency,[8],54.9 µM (active)
same,Potency,[9],inactive
same,Potency,[10],49 µM (active) and 23.9 µM (active)
same,Potency,[11],54.9 µM (active)
same,Potency,[12],43.6 µM (active) and 23.9 µM (active)
same,Potency,[13],43.6 µM (active) and 23.9 µM (active)
same,Potency,[14],34.7 µM (active) and 23.9 µM (active)
O=C1OC2(c3cc(Br)c(O)c(Br)c3Oc3c2cc(Br)c(O)c3Br)c2c(Cl)c(Cl)c(Cl)c(Cl)c21,Potency,[1],19.5 µM (active) and 29.7 µM (active)
same,Potency,[18],inactive
same,Potency,[3],7.14 µM (active)
same,Potency,[19],inactive
same,"activity change, positive = activation",[20]; at 42.5 µM (top of the series),-3.67% (inactive)
same,"activity change, positive = activation",[20]; at 92.4 µM (top of the series),-28% (inactive)
same,Potency,[4],inactive
same,Potency,[5],inactive
same,Potency,[6],43.7 µM (active) and 26.5 µM (active)
same,Potency,[7],inactive
same,Potency,[16],4.91 µM (active) and 29.7 µM (active)
same,Potency,[8],inactive
same,Potency,[9],inactive
same,max response,[10],-3.53% (inactive)
same,Potency,[11],3.9 µM (active) and 26.5 µM (active)
same,Potency,[12],inactive
same,Potency,[13],3.1 µM (active) and 23.6 µM (active)
same,Potency,[14],3.1 µM (active) and 14.9 µM (active)
Cc1[nH]c(=O)c(C#N)cc1-c1ccncc1,Potency,[1],inactive
same,outcome,[2],inactive
same,Potency,[3],inactive
same,Potency,[4],inactive
same,Potency,[5],inactive
same,Potency,[6],inactive
same,Potency,[7],inactive
same,Potency,[16],inactive
same,Potency,[8],inactive
same,Potency,[9],inactive
same,max response,[10],0.254% (inactive) and -5.73% (inactive)
same,Potency,[11],inactive
same,Potency,[17],inactive
same,Potency,[12],inactive
same,Potency,[13],inactive
same,Potency,[14],inactive
